Bioassay records: PubChem BioAssay, National Center for Advancing Translational Sciences (NCATS)
Shown are actives, neighbours in structure and some others; about 4% of the full set was active somewhere.
TRHR agonist-1: TRH receptor (human) agonism; P34981; TRHR cells, calcium flux fluo-8, FDSS agonist mode; activation, % at 2 µM; 0.18% of 360,000 active; AID 493084; in the data active means activation above about 30%
Target sequence (P34981 whole entry, looked up): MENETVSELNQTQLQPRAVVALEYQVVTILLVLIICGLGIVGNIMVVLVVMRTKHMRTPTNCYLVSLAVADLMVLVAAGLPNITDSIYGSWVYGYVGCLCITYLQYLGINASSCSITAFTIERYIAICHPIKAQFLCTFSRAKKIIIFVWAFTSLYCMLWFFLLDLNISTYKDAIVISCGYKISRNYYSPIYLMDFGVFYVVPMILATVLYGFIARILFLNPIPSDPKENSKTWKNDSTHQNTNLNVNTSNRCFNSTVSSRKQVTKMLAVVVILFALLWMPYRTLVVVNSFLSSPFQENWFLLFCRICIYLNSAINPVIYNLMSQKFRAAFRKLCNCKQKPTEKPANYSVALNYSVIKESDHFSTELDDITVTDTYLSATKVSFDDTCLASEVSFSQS
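Steps: seed TRHR cells overnight; add fluo-8 no-wash Ca dye, RT 30 min–1.5 h; record 10 s baseline; pin-transfer compounds; monitor fluorescence 1 cycle/s for the agonist window. Calcium increases flag candidate agonists.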
D1 ag: agonists of human D1 dopamine receptor; HEK293 T-REx D1 cells, calcium flux, agonist mode; activation, % at 2 µM; 1% of 360,000 active; AID 504660; in the data active means activation above about 30%
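Inducible HEK293 T-REx D1 cells, force-coupled to calcium signalling, were plated at 4000 cells/well with tetracycline and held overnight at 30 C. After no-wash calcium dye loading, compound-evoked calcium rise over 180 s flagged agonists.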
GRP78 ERSR act: induces the endoplasmic reticulum stress response in human glioma cells | U87-MG GRP78 promoter luciferase reporter, 16 h | Potency, µM, hits mostly activators | 0.02% of 420,000 active; further: series mostly up to about 76 µM; nearly all actives have a fitted effect of over 35% in size
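Stably transfected U87-MG human glioma cells carrying a GRP78-based luminescent sensor were seeded at 1000 cells/well, pin-dosed with compounds and incubated 16 h. Luciferase reagent was then added, and end-point luminescence was read after 10 min at room temperature.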
D1 antag: antagonists of human D1 dopamine receptor; P21728; HEK293 TREx D1 cells, calcium flux, dopamine EC80; active compounds read low; activity change, negative = inhibition, % at 10 µM; 3.2% of 360,000 active; AID 504652; in the data active means activity change below about -30%
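Tetracycline-induced HEK293 Trex D1 cells, force-coupled to calcium, dye-loaded; compounds added and read 180 s, then EC80 dopamine added and calcium flux tracked kinetically another 180 s.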
TRHR enhancer-1: allosterically enhances the human TRH receptor; P34981; TRHR cells, fluo-8 calcium fluorescence, EC20 TRH enhancement; enhancement, % at 2 µM; 0.66% of 360,000 active; in the data active means enhancement above about 30%
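TRHR-expressing cells loaded with fluo-8 calcium dye were read kinetically (ex 480/em 530) during compound addition, then stimulated with an EC20 of TRH (10 nM final). Enhancement of the Gq-mediated intracellular calcium response was scored.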
D1 potentiator: enhances dopamine response at the human D1 receptor; P21728; HEK293 TREx D1 cells, calcium flux, dopamine EC20 potentiation; potentiation, % at 10 µM; 0.036% of 360,000 active; AID 504651; in the data active means potentiation above about 30%
TRHR enhancer-2: human TRH receptor allosteric enhancement confirmation; activity change, negative = inhibition, % at 46.1 µM; shares compounds with TRHR enhancer-1; 970 tested, under 10 active; TRH receptor cell assay, enhancer confirmation qHTS;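 further: compound effect scored on response to added TRH at EC20 of 10 nM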
TRHR agonist-2: confirmation of human TRH receptor agonists | 8% of 970 active | TRHR-expressing cells, agonist activation read-out | AID 493078 | shares compounds with TRHR enhancer-1 | Potency, µM (series often up to 46.1 µM), actives largely listed as activators; further: nearly all actives have a fitted effect of over 75% in size
Of the large screens only hits and unclear results are named; the others gave an inactive call (follow-up assays come after a bar, where shown). Unless noted, the call rests on the fitted dose curve; in most records, active means well fitted curve in the direction sought with a large enough effect; inconclusive means small, poorly fitted or top-dose-only effect, or another doubt; inactive means no such curve, though single readings can be large; an effect the other way counts as inactive or inconclusive.

Cn1c(O)c(N=NC(=N)N)c2ccccc21	TRHR enhancer-1 66 | TRHR enhancer-2 inactive | TRHR agonist-2 inactive
CCN1C(=O)c2cccc3c(S(=O)(=O)Nc4ccccc4OC)ccc1c23	TRHR agonist-1 56 | TRHR enhancer-2 inactive | TRHR agonist-2 inconclusive
Cn1nnnc1SCc1c(F)cccc1F	TRHR enhancer-1 42 | TRHR enhancer-2 inconclusive | TRHR agonist-2 inactive
C=C(C)Cn1c(SCC(=O)N/N=C/c2ccccc2)nc2ccccc2c1=O	none
Cc1cccc(NS(=O)(=O)c2ccc(C)c(C(=O)NCC(c3cccs3)N(C)C)c2)c1 (configuration not stated)	TRHR enhancer-1 42 | TRHR enhancer-2 inactive | TRHR agonist-2 inactive
CC(C)[C@H](NS(=O)(=O)c1ccccc1)C(=O)OCC(=O)NC(=O)c1cccn1C	none
CCCn1c(N)c(N(CCOC)C(=O)c2ccc(F)cc2)c(=O)[nH]c1=O	none
CCn1ccnc1[C@@H]1C[C@H]2CN(Cc3ccccc3OC)C(=O)[C@]23CCCN13	TRHR enhancer-1 46 | TRHR enhancer-2 inactive | TRHR agonist-2 inactive
COc1ccc(C(C)=O)cc1CSCC(=O)O	none
CCc1ccccc1NC(=O)NC1CCCCC1	TRHR enhancer-1 48 | TRHR enhancer-2 inactive | TRHR agonist-2 inactive
CN(c1ccccc1)S(=O)(=O)c1ccc2[nH]c(=O)oc2c1	none
COCCCN(C(=O)C(C)Oc1ccc(Br)cc1)c1c(N)n(Cc2ccccc2)c(=O)[nH]c1=O (configuration not stated)	none
COc1cc(C(=O)Nc2cccc(-c3cn4cccnc4n3)c2)cc(OC)c1OC	TRHR enhancer-1 63 | TRHR enhancer-2 inactive | TRHR agonist-2 inactive
CS(=O)(=O)N1CCN(c2ccccc2NC(=O)c2ccc3c(c2)OCCO3)CC1	none
CCc1ccccc1N(CC(=O)N/N=C/c1ccc(OC(=O)OC)c(OC)c1)S(C)(=O)=O	TRHR agonist-1 43 | TRHR enhancer-2 inactive | TRHR agonist-2 inactive
Cc1cc2c(s1)c1cnn(Cc3ccc(Br)cc3)c(=O)c1n2C	none (no result: GRP78 ERSR act)
O=C(Cc1ccccc1)N[C@@H](Cc1ccc(O)cc1)C(=O)O	none (no result: GRP78 ERSR act)
CC1(c2ccc(OCC(N)=O)cc2)NC(=O)NC1=O (configuration not stated)	none
COc1ccccc1/C=N/OCc1cc(C(C)=O)ccc1OC	TRHR enhancer-1 56 | TRHR enhancer-2 inactive | TRHR agonist-2 inactive
Cc1ccc(S(=O)(=O)Nc2ccc(C(=O)NC3CC3)cc2)cc1	none
Cc1nc(N2CCOCC2)nc(OC(C)C)c1[N+](=O)[O-]	TRHR enhancer-1 58 | TRHR enhancer-2 inactive | TRHR agonist-2 inactive
COc1ccc(Nc2nc(N)c([N+](=O)[O-])c(N3CCN(C)CC3)n2)cc1	TRHR enhancer-1 46 | TRHR enhancer-2 inactive | TRHR agonist-2 inactive
O=C(NC(=S)NNC(=O)c1ccccc1O)c1ccc(F)cc1	none
CCCc1cc(C(=O)N2CCCC(N3CCN(c4ccccc4C)CC3)C2)n(C)n1 (configuration not stated)	none
COc1ccc(CN(C)C(=O)C2CC(=O)N(c3ccc4c(c3)OCCO4)C2)c(OC)c1 (configuration not stated)	TRHR enhancer-1 65 | TRHR enhancer-2 inactive | TRHR agonist-2 inactive
Cc1ccc(NC(=O)CN2CCc3ccccc3C2)cc1S(=O)(=O)N(C)C	TRHR enhancer-1 58 | TRHR enhancer-2 inactive | TRHR agonist-2 inactive
C=CCC(CC)C(=O)NC(=O)N1CCCc2ccccc21 (configuration not stated)	TRHR enhancer-1 42 | TRHR enhancer-2 inactive | TRHR agonist-2 inactive
Cc1ccc(OCCN2CCOCC2)cc1C	none
